Sampled rows, rich in hits. Any-hit rate of the full collection: about 18%.
PLK1 PBD block: qHTS for Inhibitors of PLK1-PDB (polo-like kinase 1 - polo-box domain): Primary Screen | Potency, µM, for the others: max response, negative = inhibition, most hits filed as inhibitors | Serine/threonine-protein kinase PLK1 (Homo sapiens), P53350 | Plk1 PBD binding of FITC phosphopeptide, fluorescence polarization | 360,000 tested, 2.8% active; note: series mostly up to about 57 µM; nearly all actives have a fitted effect of over 65% in size
Target sequence (P53350 whole entry, looked up, the tested form may be a part): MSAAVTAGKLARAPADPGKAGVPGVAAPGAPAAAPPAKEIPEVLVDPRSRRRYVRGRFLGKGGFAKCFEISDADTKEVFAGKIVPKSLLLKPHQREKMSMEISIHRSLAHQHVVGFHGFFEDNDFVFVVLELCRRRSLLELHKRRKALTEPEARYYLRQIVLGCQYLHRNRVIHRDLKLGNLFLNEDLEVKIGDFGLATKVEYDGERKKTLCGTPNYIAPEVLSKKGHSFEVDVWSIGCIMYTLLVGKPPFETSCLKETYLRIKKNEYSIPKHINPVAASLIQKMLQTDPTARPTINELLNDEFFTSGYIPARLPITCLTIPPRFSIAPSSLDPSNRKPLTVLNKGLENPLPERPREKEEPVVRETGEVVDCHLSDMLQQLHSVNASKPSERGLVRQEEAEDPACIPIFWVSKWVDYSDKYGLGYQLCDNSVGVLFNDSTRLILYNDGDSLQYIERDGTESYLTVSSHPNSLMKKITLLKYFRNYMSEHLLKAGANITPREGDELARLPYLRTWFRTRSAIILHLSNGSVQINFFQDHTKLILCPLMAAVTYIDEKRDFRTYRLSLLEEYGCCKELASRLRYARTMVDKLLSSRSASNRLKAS
TDP1 inh: qHTS Assay for Inhibitors of Tyrosyl-DNA Phosphodiesterase (TDP1); Potency, µM (titrated, usually from 130 µM), without a hit: at the highest dose activity change, negative = inhibition, most hits filed as inhibitors; Tyrosyl-DNA phosphodiesterase 1 (Homo sapiens), Q9NUW8; recombinant TDP1, AlphaScreen DNA substrate cleavage; 350,000 tested, 0.28% active; AID 485290, 2010; note: nearly all actives have a fitted effect of over 40% in size
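Compounds were preincubated with Tdp1 (1 nM final) for 15 min at room temperature before substrate (15 nM final) started a 5 min reaction; beads (10 ug/ml final) were then added for 10 min before AlphaScreen detection.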
VDR inh: Inhibitors of the vitamin D receptor (VDR): qHTS; 400,000 tested, 0.93% active; Potency, µM, inactives show max response, negative = inhibition, actives largely listed as inhibitors; AID 504847, 2011; VDR-SRC2-3 peptide fluorescence polarization, 2 h
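VDR–SRC2-3 interaction, FP format. Cmpds 23 nl via pintool, brief spin, 2 h ambient incubation.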
KAT2A inh: qHTS Assay for Inhibitors of GCN5L2 | GCN5L2 HAT assay, ThioGlo1 CoA-SH fluorescence | Potency, µM (series often up to 58.9 µM), for the others: top-dose activity change, negative = inhibition, usual class: inhibitors | 390,000 tested, 0.21% active | AID 504327, 2011
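Free CoA generated was detected with ThioGlo1 (50uM) fluorescence at Ex340nm/Em540nm, read immediately and after 20 min at room temperature. Enzyme, 20 nM in HEPES pH 7.5 buffer, saw compounds 15 min before adding 75uM H3(1-25) peptide and 70uM acetyl-CoA.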
TDP1 cell noCPT: qHTS for Inhibitors of human tyrosyl-DNA phosphodiesterase 1 (TDP1): qHTS in cells in absence of CPT | DT40 Tdp1-/- hTDP1 cells, no CPT, ATP luminescence, 48 h | Potency, µM (doses to about 46.2 µM), for inactives: top-dose activity change, negative = growth inhibition, actives largely listed as inhibitors | 420,000 tested, 15% active | AID 686978, 2013; note: nearly all actives have a fitted effect of over 55% in size
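Growth kinetics read by CellTiter-Glo luminescence after ≥48 hr at 37 °C. Cells: DT40 Tdp1-/- stably carrying human TDP1, 400 per well, compound exposure in the absence of CPT (DMSO vehicle).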
DT40 TDP1 CPT: qHTS for Inhibitors of human tyrosyl-DNA phosphodiesterase 1 (TDP1): qHTS in cells in presence of CPT; chicken DT40 Tdp1-/-;hTDP1 cells + 20 nM CPT, ATP luminescence, 48 h; Potency, µM (top dose mostly 46.2 µM), for inactives: top-dose activity change, negative = growth inhibition, hits mostly inhibitors; 420,000 tested, 12% active; note: nearly all actives have a fitted effect of over 55% in size
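Chicken DT40 Tdp1-/- cells stably complemented with human TDP1 were seeded at 400 cells/well in medium containing 20 nM camptothecin, exposed to pin-transferred compounds, and grown at 37 °C for at least 48 hr. Viability was read as ATP luminescence.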
* marks the source's active call; other numbers are inactive results; ? = inconclusive; / = no result given; ! = repeats disagree; [ ] = remark or other dose. Calls come from the whole dose curve; as a rule, active = well fitted curve in the direction sought with a large enough effect; inconclusive = small, poorly fitted or top-dose-only effect, or another doubt; inactive = no such curve, though single readings can be large; an effect the other way counts as inactive or inconclusive. % is set by controls: 0 for no effect and ±100 for the full control effect; potency is the fitted concentration of half-maximal effect.

SMILES	PLK1 PBD block	TDP1 inh	VDR inh	KAT2A inh	TDP1 cell noCPT	DT40 TDP1 CPT
O=[N+]([O-])c1ccc(O)c(/C=N/NC(=S)Nc2ccc(Cl)cc2Cl)c1	?	12%	20%	2%	21µM*	16µM*
O=C(N/N=C/c1c[nH]c2ccccc12)c1ccn(Cc2ccc(Cl)cc2Cl)n1	5%	7%	-15%	-1%	?	-21%
Cc1ccc(NC(=S)NNC(=O)c2cccc([N+](=O)[O-])c2)cc1Cl	-28%	10%	-9%	-1%	-25%	-26%
CC1(C)CCC(=O)N2CC[C@H]3C[C@H](OC(=O)Nc4ccc(Br)cc4)C[C@@H]1[C@H]32	-13%	/	-2%	1%	?	35µM*
O=C1NC(=Nc2ccccc2)S/C1=C\C=C\c1ccco1	?	3%	?	?	9.2µM*	8.2µM*
Cc1cccc(CN2CCC(C(=O)Nc3ccc(-n4nc(C)cc4C)cc3)CC2)n1	2%	5%[56.1 µM]	-4%	-1%	?	?
CCC(=O)N1CCN(c2ccc(NC(=O)c3ccc([N+](=O)[O-])o3)cc2)CC1	0%	0%	8%	7%	21µM*	4.6µM*
Cc1[nH]c(C)c(S(=O)(=O)N(Cc2ccccc2)C(C)(C)C)c1C(=O)N1CCCC1	?	2%	-3%	2%	-30%	?
Cc1cc(-c2ccc(/C=N/n3cnnc3)o2)c(C)c([N+](=O)[O-])c1	-15%	/	-6%	-3%	-13%	-29%
O=C1S/C(=C\C=C\c2ccco2)C(=O)N1c1ccccc1	-25%	3%	1%	0%	23µM*	?
O=C(CC1N=C2c3ccccc3N=C(SCc3ccccc3Cl)N2C1=O)NC1CCCCC1 (stereo unspecified)	/	7%	7%	-3%	12µM*	9.2µM*
C=CCn1c(C)c(C(C)=O)c(N2CCN(C(c3ccccc3)c3ccccc3)CC2)nc1=S	-5%	2%	-21%	-3%	23µM*	?
COc1cccc(-n2c(SCC(N)=O)nc3c([nH]c4ccccc43)c2=O)c1	-2%	2%	20%	1%	16µM*	18µM*
Fc1ccccc1N1CCN(c2c3c(nc4nncn24)CCC3)CC1	/	2%	17%	0%	21µM*	?
CC1(C)N=C(N)N=C(N)N1c1ccc(C(=O)O)cc1	/	2%	/	-6%[0.501 µM]	/	/
CCCCCCCCN1C(=O)[C@H](CC(=O)N2CCN(C(=O)c3ccco3)CC2)C[C@@]2(C(=O)OC)CCCCC=C12	-15%	/	/	/	23µM*	?
O=C(Nc1nnc(C2=COCCO2)o1)c1ccc(Cl)cc1	0%	8%	-6%	-2%	?	16µM*
O=C1CC(c2ccsc2)c2ccc3ccccc3c2N1 (stereo unspecified)	-4%	-1%	8%	1%	?	-3%
CCC(=O)NC(C)c1cc(Cl)c2cccnc2c1O (stereo unspecified)	/	0%	5%	2%	/	/
CC1(C(=O)NS(=O)(=O)C2CC2)CCCN(C(=O)c2ccc3c(c2)OCO3)C1 (stereo unspecified)	0%	/	/	/	5.8µM*	7.3µM*
Cc1ccc2c(c1)sc(-c1ccc(N(C)C)cc1)[n+]2C	-18%	/	-24%	-12%	0.018µM*	0.037µM*
Cn1nc(C(C)(C)C)cc1C(=O)N1CCCC(c2cc(C(=O)NCc3ccccc3)no2)C1 (stereo unspecified)	-5%	/	/	/	15µM*	21µM*
Cc1ccc2cccc(NC(=O)c3cccc4c(Cl)cccc34)c2n1	/	6%	2%	3%	/	/
CN(C)c1ccc(/C=C/c2c(F)cnc3ccccc23)cc1	/	/	/	/	3.2µM*	7.9µM*
CN(C1CCCCC1)S(=O)(=O)c1ccc(NC(=O)C2CCCCC2)cc1	-6%	5%	15%	-7%	21µM*	16µM*
SMILES	PLK1 PBD block	TDP1 inh	VDR inh	KAT2A inh	TDP1 cell noCPT	DT40 TDP1 CPT
CN1CCCC2(CCN(S(=O)(=O)c3ccccc3)CC2)C1	/	/	2%	6%	11%	-6%
C[C@@H](CSc1ccccc1)CN1CC[C@H](O)CCC1=O	-13%	/	-12%	0%	-9%	?
CCC1(c2ccccc2)NC(=O)N(CC(=O)N2CC(=O)Nc3ccccc32)C1=O (stereo unspecified)	-3%	0%[56.1 µM]	-2%	-6%	?	20%
CN1CCN(CC(=O)N2N=C(c3cccs3)CC2c2ccco2)CC1 (stereo unspecified)	-8%	-3%	0%	-4%	-7%	-8%
CCN(CC)c1ccc(C(=O)OCc2cc(=O)oc3cc(O)ccc23)cc1	-10%	4%	3%	-20%	16µM*	?
COCCn1c(=O)c(-c2ccc(F)cc2)nc2cnc(Nc3cccc(OC)c3)nc21	/	/	-17%	-17%	3%	16%
COc1ccc(CCCNC(=O)C2(C)Cc3c(-c4ccc(C(N)=O)cc4)ccnc3O2)cc1 (stereo unspecified)	3%	/	/	/	?	?
NC(=O)CC(NC(=O)c1ccccc1)c1ccc(NC2CCCCCCC2)c([N+](=O)[O-])c1 (stereo unspecified)	-6%	/	-4%	-7%	23µM*	23µM*
O=c1cc(-c2cccc(F)c2)[nH]c2cc(F)ccc12	/	9%[234 µM]	7%	4%[88.6 µM]	/	/
Cc1ccnc(N/C=C(\C#N)c2nc(-c3cccc(Br)c3)cs2)c1	-19%	-5%	37%	-12%	18µM*	21µM*
Cc1nc2ccccc2n1CCc1nc2c3ccccc3nc(SCc3ccc(C#N)cc3)n2n1	/	6%	21%	-2%	-6%	-16%
Cc1ccc(S(=O)(=O)N2[C@H](CC(=O)c3cccc4ccccc34)OC[C@@H]2C)cc1	-15%	/	/	/	?	?
COc1ccc(OC)c(CNn2c(-c3ccccc3F)nc3ccccc3c2=O)c1	-27%	-1%	3%	-10%	18µM*	?
C#CCOCCOCCOCCNc1nc(N2CCN(C(=O)CCCCCCCCCCNC(=O)Cn3cc(CCCCCN)nn3)CC2)nc(N2CCN(C(=O)CCCCCCCCCCNC(=O)[C@H](CO)n3cc(CCCCCN)nn3)CC2)n1	-2%	12%	-3%	-14%	?	?
